Screening results as filed in PubChem.
LMP1 NFkB inh: reduces LMP1-driven NF-kappaB luciferase signal | LMP1-induced NF-kappaB luciferase reporter cells, luminescence | inhibition, % at 12.5 µM | 0.69% of 350,000 active; in the data active = inhibition above about 41%;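 also: 0% = neutral control wells and 100% = reference inhibitor control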
HIF-2a block: blocks HIF-2a reporter activity | 786-0 RCC cells HIF-2a reporter, luciferase luminescence, overnight | inhibition, % at 18.8 µM | 0.72% of 360,000 active;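 active = inhibition of the luminescence signal of 40% or more relative to plate controls, in a single-dose primary screen at 18.75 µM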
KKLEB tox: reduces viability of KKLEB cystic fibrosis airway cells; KKLEB CF airway cells viability, ATPlite luminescence, overnight; stronger effect = lower value; cells stimulated with P. aeruginosa culture filtrate; activity change (cytotoxicity), % at 5 µM; 0.36% of 360,000 active; AID 602141;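 active = corrected activity change at or below -50% at 5 µM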
CF NFkB block: cystic fibrosis NF-kB activation inhibition | KKLEB NF-kB-GFP reporter, PAF-induced, GFP fluorescence overnight | inhibition, % at 5 µM | 0.86% of 360,000 active | AID 588850;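 active = at least 50% inhibition at 5 µM, scaled per plate between neutral and stimulator controls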;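 also: PAF is a Pseudomonas aeruginosa culture filtrate used as stimulus; plate controls were PAF-stimulated DMSO wells for no effect and unstimulated DMSO wells for full effect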
MITF TRPM1 inh: reduces MITF-dependent TRPM1 promoter luciferase signal; SK-MEL-5 TRPM1 promoter luciferase, 24 h; inhibition, % at 12.5 µM; 0.83% of 330,000 active; AID 488899;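 active = mean inhibition across replicates of 60% or more, whatever share of single replicates reaches that level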
Peg3 prom inh: Peg3 promoter activity inhibition | 1.7% of 360,000 active | inhibition, % at 20 µM | HeLa PEG-Prom luciferase reporter, luminescence, overnight | AID 588405;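 active = inhibition of at least 50% at 20 µM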
CF NFkB inh conf: confirmation of cystic fibrosis induced NF-kB inhibitors; shares compounds with CF NFkB block; KKLEB CF airway cells, PAF-induced NF-kB-GFP fluorescence, overnight; inhibition, % at 5 µM; 64% of 1,300 active; in the data active = inhibition above about 40%;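 also: stimulus PAF is a Pseudomonas aeruginosa filtrate and not platelet activating factor; plate controls were DMSO wells with stimulus for no effect and unstimulated DMSO wells for full effect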
An asterisk follows results filed as active; x = no result shown. Sampled rows, rich in hits. Any-hit rate of the full collection: about 3%.

SMILES | LMP1 NFkB inh | HIF-2a block | KKLEB tox | CF NFkB block | MITF TRPM1 inh | Peg3 prom inh | CF NFkB inh conf
O=C(O)CCC1(CCC(=O)O)CCCC(CCC(=O)O)(CCC(=O)O)C1=O | 2 | -2 | -12 | 0 | 7 | 0 | x
CC(C)C[C@H]1CNC(=S)N1CC1CCCN1C[C@H](CC(C)C)N1C[C@H](Cc2ccccc2)N(CC2CCCCCC2)C1=S (some centres not stated) | 4 | 11 | -4 | 18 | -6 | -3 | x
CCC(Sc1nc2n[nH]c(C)c2c(=N)n1-c1cccc(Cl)c1)C(=O)NCCOC (configuration not stated) | 9 | 24 | -13 | 16 | 5 | 26 | x
CCc1noc(C)c1C(=O)NCCN1C(=O)S/C(=C\c2ccccc2F)C1=O | -2 | 10 | 10 | -3 | x | -7 | x
CC(=O)C1CCC2C3CCC4=CC(=O)C=CC4(C)C3C(=O)CC12C (configuration not stated) | 0 | 5 | -10 | 5 | 9 | 15 | x
COc1ccc(Nc2nc(-c3cccs3)nc3ccccc23)cc1S(=O)(=O)N1CCOCC1 | 15 | -83 | -36 | 90* | 6 | 55* | 103*
CC1Sc2ccc(Cl)cc2-c2nc(N)ncc21 (configuration not stated) | -2 | 28 | -24 | 66* | 6 | 9 | 77*
Cc1noc(C)c1COC(=O)c1cc2c(C)nn(-c3ccc(F)cc3)c2s1 | 6 | 21 | -31 | 51* | 8 | 14 | 8
CC1=CC2=NC(=O)/C(=C\c3cc(C)n(-c4ccc(F)cc4)c3C)C(=N)N2O1 | -18 | 10 | 2 | -18 | -1 | 11 | x
Cn1c(Oc2ccc(Cl)cc2)c(C=O)c2ccccc21 | -3 | 31 | -16 | 51* | 24 | 37 | 70*
c1ccc(-c2nc3nonc3nc2-c2ccccc2)cc1 | 7 | 25 | -17 | 72* | 62* | 9 | 66*
CCOC(=O)c1sc(NC(=O)c2cccc(S(=O)(=O)N3CCc4ccccc43)c2)c(C#N)c1C | 37 | -16 | -32 | 61* | 22 | 40 | 66*
C[C@@H]1CN([C@@H](C)CO)S(=O)(=O)c2ccc(Br)cc2O[C@H]1CN(C)C(=O)c1ccccc1 | 24 | 4 | 7 | -1 | x | 4 | x
C/C(=N/NC(=O)c1cc(-c2cccc([N+](=O)[O-])c2)n[nH]1)c1cccc(O)c1 | -5 | 14 | -12 | 57* | 0 | 12 | 37
Cc1ccccc1S(=O)(=O)N1C[C@H]2CON(C)[C@H]2C[C@H]1c1cccc(Oc2ccccc2)c1 | 2 | 10 | -16 | 7 | -6 | 8 | x
O=C1c2cccc3cccc(c23)C(=O)N1CCO | 5 | -5 | 3 | -21 | x | -9 | x
O=C1c2ccccc2C(=O)c2c1ccc(C(=O)N1CCCCC1)c2NCCO | 9 | -1 | -11 | 10 | 25 | 24 | x
Cc1cccc(C)c1-n1nnnc1C(c1ccnc2ccccc12)N1CCN(c2ccccc2F)CC1 (configuration not stated) | x | 14 | x | x | x | x | x
CC1(C)O[C@@H]2C[C@H]3[C@@H]4CCC5=CC(=O)C=C[C@]5(C)[C@@]4(F)[C@@H](O)C[C@]3(C)[C@]2(C(=O)CO)O1 | 9 | 21 | 37 | 67* | -14 | 12 | 30
CCC(=O)OCC(=O)N=c1sccn1Cc1ccccc1Cl | 6 | 17 | -20 | 18 | 10 | 14 | x
Cc1cc(S(=O)(=O)Nc2ccc(C(=O)NCCN3CCOCC3)cc2)ccc1F | -7 | 3 | 24 | -60 | x | 18 | x
COc1cc(CN2C(=O)C(Cc3ccccc3)ON=C2c2ncccc2C)cc(OC)c1 (configuration not stated) | x | 10 | 16 | 13 | x | -1 | x
Cc1[nH]nc2ncc(C(=O)c3ccccc3O)cc12 | 38 | 10 | -13 | 86* | -1 | 26 | 94*
O=C(CCOc1ccccc1)N1CCN(c2ccc(O)cc2)CC1 | 3 | -70 | 1 | -9 | -9 | -23 | x
Nc1ccc(-c2nc3cc(N)ccc3o2)cc1 | 7 | -155 | -4 | 16 | -26 | -201 | x
SMILES | LMP1 NFkB inh | HIF-2a block | KKLEB tox | CF NFkB block | MITF TRPM1 inh | Peg3 prom inh | CF NFkB inh conf
O=C(Nc1cccc(Cl)c1)Nc1cc(S(=O)(=O)N2CCCCC2)ccc1Cl | 4 | -22 | -46 | 50* | 80* | 66* | 75*
CCCCn1c(N)c(N(CCC(C)C)C(=O)COC(=O)c2sccc2C)c(=O)[nH]c1=O | 4 | -1 | 0 | 5 | 12 | -7 | x
O=C(Nc1ccccn1)c1ccc([N+](=O)[O-])o1 | -6 | -12 | -4 | 31 | -3 | -6 | x
Nc1nccc(-c2cc(-c3ccc(Cl)cc3Cl)no2)n1 | -6 | -231 | -22 | 51* | -23 | -112 | 27
O=C(c1nnsc1S(=O)(=O)c1ccc(Cl)cc1)N1CCOCC1 | 39 | 32 | -33 | 90* | 73* | 95* | 96*
CCc1ccc2c(c1)NC(=O)C2(C)Cc1cccc(F)c1 (configuration not stated) | x | 9 | -4 | 5 | x | 15 | x
CC(=O)N(c1ccc2oc(=O)sc2c1)S(=O)(=O)c1ccccc1 | -4 | 0 | 26 | -11 | -19 | -15 | x
C=C(C)COc1ccc(-c2[nH]ncc2-c2ccccc2)c(O)c1 | 1 | 14 | -2 | 6 | 9 | 12 | x
Nc1nc(N)nc(-c2ccc(Cl)c(Cl)c2)n1 | 6 | -233 | -12 | 79* | -78 | -302 | 91*
CN(c1ncnc(N)c1[N+](=O)[O-])C1CCS(=O)(=O)C1 (configuration not stated) | 16 | 8 | -14 | 51* | -37 | -3 | 61*
CCCN(CC)c1ncnc2[nH]ncc12 | 43* | 14 | 6 | 81* | -17 | 16 | 63*
CCc1nc2ccccc2c(C(=O)OCC(=O)Nc2ccc(S(=O)(=O)N3CCOCC3)cc2)c1C | -6 | 12 | 3 | 4 | 3 | 21 | x
O=C(Cc1ccc(Br)cc1)Nc1ccc2[nH]ncc2c1 | -3 | 17 | -45 | 53* | -3 | 5 | 15
CC1(C(=O)NS(=O)(=O)c2ccc(C#N)cc2)CCN1C(=O)Cc1ccsc1 (configuration not stated) | x | 4 | -1 | -4 | x | -17 | x
Cn1c(=O)c([N+](=O)[O-])c(NC2CCS(=O)(=O)C2)c2ccccc21 (configuration not stated) | 5 | 10 | 3 | 4 | 4 | 11 | x
C[C@H](CO)N1C[C@H](C)[C@H](CN(C)S(=O)(=O)c2ccc(Cl)cc2)OCc2ccccc2-c2c(n(C)c3ccccc23)C1=O | 2 | -48 | -6 | 86* | x | 40 | 4
CCCCN1C(=O)C(CC(=O)NCc2ccco2)CC(C(=O)N(CC)CC)=C1C (configuration not stated) | 5 | 1 | 7 | 1 | x | 1 | x
O=C(COC(=O)c1c2c(nc3ccccc13)CCN(Cc1ccccc1)C2)Nc1c(F)cccc1F | 11 | 7 | -5 | 75* | 7 | 50* | 76*
COc1ccc(-c2ccc(CN3C(CC(C)C)C(=O)N(Cc4cn(Cc5ccco5)nn4)CCS3(=O)=O)cc2)cc1 (configuration not stated) | 16 | 17 | -9 | 57* | x | 19 | 36
